For the test, the target named is Ubiquitin carboxyl-terminal hydrolase 1 (Homo sapiens) (UniProt O94782). The test is described as follows: Inhibitors of USP1/UAF1: Hit Validation in Primary Assay. Particulars: Ub-Rhodamine cleavage, fluorescence kinetic read. An excerpt:
Deubiquitinating enzymes (DUBs) are a class of enzymes that can cleave isopeptide bond formed between the C-terminal carboxylate of ubiquitin and a lysine side-chain amino group on the target protein. Among them, ubiquitin specific proteases (USPs) constitute the largest DUB family. Human USPs are emerging as promising targets for pharmacological intervention because of their connection to a number of human diseases, including prostate, colon and breast cancer (1, 2), pediatric acute lymphoblastic leukemia (3), and familial cylindromatosis (4). The advantage of inhibiting USPs lies in the potential specificity of therapeutic intervention that can lead to better efficacy and reduce nonspecific side effects. […] This miniaturized assay has a fluorescent read-out and is used to screen the NIH Molecular Libraries Small Molecule Repository (MLSMR) in order to identify a small molecule that inhibits USP1. […]
3 microliters of reagents (buffer in columns 3 and 4 as negative control and 1nM USP1/UAF1 complex in columns 1, 2, and 5-48) are dispensed into Greiner black solid bottom 1536-well assay plates. […] The plates are immediately centrifuged at 1000 rpm for 15 seconds, and subsequently transferred to a ViewLux high-throughput CCD imager (PerkinElmer) wherein kinetic measurements of fluorescence are acquired using 480 nm excitation/540 nm emission filter set (6 reads every 60 seconds, see Table 1). […]

The list shows a part of the results. Records with an inconclusive call do not appear. Calls of active or inactive are those of the source. Calls come from the whole dose curve; as a rule, active = well fitted inhibition curve with a large enough effect; inconclusive = small, poorly fitted or top-dose-only effect; inactive = flat fitted curve, though single readings scatter.

Sequence of Ubiquitin carboxyl-terminal hydrolase 1 (Homo sapiens) (O94782 whole entry, looked up): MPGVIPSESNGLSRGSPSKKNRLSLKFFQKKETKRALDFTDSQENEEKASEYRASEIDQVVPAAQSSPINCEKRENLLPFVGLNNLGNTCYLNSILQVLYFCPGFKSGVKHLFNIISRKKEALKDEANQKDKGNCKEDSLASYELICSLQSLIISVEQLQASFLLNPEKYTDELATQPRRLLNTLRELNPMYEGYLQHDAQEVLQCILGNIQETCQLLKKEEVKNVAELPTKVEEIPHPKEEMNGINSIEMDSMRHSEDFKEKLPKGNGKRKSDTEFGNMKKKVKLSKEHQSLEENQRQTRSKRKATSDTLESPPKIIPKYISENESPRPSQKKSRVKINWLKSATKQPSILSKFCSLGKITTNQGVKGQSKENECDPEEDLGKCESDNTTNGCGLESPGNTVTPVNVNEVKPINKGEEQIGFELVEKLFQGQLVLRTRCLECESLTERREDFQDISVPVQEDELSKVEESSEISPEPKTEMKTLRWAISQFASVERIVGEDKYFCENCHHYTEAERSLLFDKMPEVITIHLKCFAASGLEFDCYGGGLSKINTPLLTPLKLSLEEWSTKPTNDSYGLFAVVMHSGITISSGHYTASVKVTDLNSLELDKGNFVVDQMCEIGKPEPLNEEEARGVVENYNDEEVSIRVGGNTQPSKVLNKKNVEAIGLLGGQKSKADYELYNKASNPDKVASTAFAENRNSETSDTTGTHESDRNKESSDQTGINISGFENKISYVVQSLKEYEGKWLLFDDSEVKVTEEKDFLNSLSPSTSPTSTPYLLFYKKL

For `CC(=O)c1c(O)c(C)c(O)c(Cc2c(O)c3c(c(C(=O)/C=C/c4ccccc4)c2O)OC(C)(C)C=C3)c1O`, the Potency is 41.8 µM (active).

The values above are taken from PubChem BioAssay AID540327 (National Center for Advancing Translational Sciences (NCATS), 2011).
